Laboratory results reported in ChEMBL document CHEMBL1201862, “PubChem BioAssay data set” (2004).
The whole screen tested about 18,000 compounds, of which about 1,200 (6.7%) were called active. About 16% were inconclusive and are not listed. The rule behind the calls is not given here. Only a selection was taken, and actives are over-represented in it overall.

Test: qHTS for Inhibitors of binding or entry into cells for Marburg Virus.

Compound | Potency
COC[C@@H]([C@H](O)[C@H](O)C(=O)NCC[C@H](C)c1nc(/C=C/C[C@@H]2O[C@]3(C[C@@H](O)[C@@H]2C)O[C@H]([C@H](C[C@H](O)[C@H](C)[C@H](O)[C@H](C)/C=C(C)/C(C)=C/C=C/C(C)=C\C#N)OC)[C@H](OP(=O)(O)O)C3(C)C)co1)N(C)C | 0.0411 µM (active)
COC(=O)[C@H]1[C@H]2C[C@@H]3c4[nH]c5cc(OC)ccc5c4CCN3C[C@H]2C[C@@H](OC(=O)c2cc(OC)c(OC)c(OC)c2)[C@@H]1OC | 355 µM (active)
NITROPRUSSIDE, CHEMBL2097081 | inactive; 562.3 nM
